Source: PubChem (National Center for Advancing Translational Sciences (NCATS))
An excerpt weighted towards active compounds, which were near 19% of everything screened.
HT1080 IDH1KD tx: toxicity to HT-1080 IDH1 knockdown cells (counter line). HT-1080 IDH1 knockdown viability, ATP luminescence, 48 h. Potency, µM (titrated, usually from 46.1 µM), actives largely listed as cytotoxic. 2% of 360,000 active
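Using the IDH1-knockdown HT-1080 line run in the same batch and compound series as the NT line, viability after 48 h at 37 °C was determined by CellTiter-Glo luminescence and expressed as % activity.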
TDP1 cell noCPT: qHTS for Inhibitors of human tyrosyl-DNA phosphodiesterase 1 (TDP1): qHTS in cells in absence of CPT; DT40 Tdp1-/- hTDP1 cells, no CPT, ATP luminescence, 48 h; Potency, µM (titrated, usually from 46.2 µM), usual class: inhibitors; 15% of 420,000 active; AID 686978, 2013; also: nearly all actives have a fitted effect of over 55% in size
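Chicken DT40 Tdp1-/- cells stably complemented with human TDP1 were seeded at 400 cells/well with DMSO in place of 20 nM camptothecin. After compound pinning, cells grew at least 48 hr at 37 °C; viability read by CellTiter-Glo luminescence.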
HT1080-NT tox: kills 2HG-producing HT-1080-NT fibrosarcoma cells; 1.6% of 360,000 active; Potency, µM (top dose mostly 46.1 µM), actives largely listed as cytotoxic; HT-1080-NT fibrosarcoma viability, CellTiter-Glo ATP luminescence, 48 h;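 also: NT is the 2HG producing partner of a matched IDH1 knockdown line; nearly all actives have a fitted effect of over 55% in size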
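Luminescent CellTiter-Glo readout after 48 hours of compound exposure at 37 degrees C defined viability of HT-1080-NT cells. Activity was normalized to DMSO wells and cell-free media wells; concentration-response curves were fitted and assigned curve classes.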
DT40 TDP1 CPT: DT40-hTDP1 cell growth loss with CPT | Potency, µM (highest dose often 46.2 µM), usual class: inhibitors | 12% of 420,000 active | AID 686979 | chicken DT40 Tdp1-/-;hTDP1 cells + 20 nM CPT, ATP luminescence, 48 h; also: nearly all actives have a fitted effect of over 55% in size
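Cell growth measured by CellTiter-Glo luminescence after a minimum 48 h, 37 C compound exposure with 20 nM CPT in Tdp1-knockout DT40 cells stably expressing hTDP1, seeded 400/well; qHTS titration format.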
IL1B secr inh: inflammasome signaling inhibition, IL-1 beta readout; 4.7% of 360,000 active; AID 743279; THP-1 LPS/ATP IL-1B secretion, AlphaLISA, 16 h; stronger effect = lower value; activity change, % at 57.5 µM; in the data active = activity change below about -50%; inconclusive = mostly about -30% to -49%
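Secreted IL-1B measured by AlphaLISA bead assay after 16 h compound exposure of THP-1 cells; compounds (final up to 57.5 uM) added 1 h before LPS (250 ng/mL) and ATP (1.25 mM) stimulation; lower signal means less secretion.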
Numbers stand for hits; 0 = inactive; ? = inconclusive; - = not tested or not shown; [ ] = another dose, or the depositor's remark. Unless noted, calls follow the shape of the dose curve; as a rule, active = well fitted curve in the direction sought with a large enough effect; inconclusive = small, poorly fitted or top-dose-only effect, or another doubt; inactive = no such curve, though single readings can be large; an effect the other way counts as inactive or inconclusive.

SMILES | HT1080 IDH1KD tx | TDP1 cell noCPT | HT1080-NT tox | DT40 TDP1 CPT | IL1B secr inh
COCCNc1nc(-c2ccc(OC)cc2C)c2sc(-c3ccccc3)cc2n1 | ? | 16.4µM | ? | 20.6µM | 0
Cc1nnc(SCC(=O)N2c3ccccc3C(C)(c3ccccc3)CC2(C)C)s1 (configuration not stated) | 0 | 12µM | 0 | 16µM | -76
Cc1cccc(-n2c(-c3ccco3)n[nH]c2=S)c1 | 0 | 0 | 0 | 0 | 0
CCOC(=O)c1c(CSc2ccccc2)n(C)c2cc(Br)c(OCC(O)CNC(CO)(CO)CO)cc12 (configuration not stated) | 0 | 14.6µM | 0 | ? | -100.5
COc1cccc(OCc2cc(C(=O)N3CCC(c4ccncc4)CC3)no2)c1 | ? | 8.2µM | ? | 15µM | 0
O=C(COC(=O)/C=C/c1ccccc1)NC1CCCCCC1 | 0 | 0 | 0 | 0 | 0
COc1ccc(-n2c(SCC(=O)Nc3ccc(NC(C)=O)cc3)nc3ccccc3c2=O)cc1 | 0 | 0 | ? | 13µM | 0
Cc1nc2ccccc2c(=O)n1-c1cccc(NS(=O)(=O)c2ccccc2)c1 | 0 | 0 | 0 | 0 | 0
COc1cc(NC(=O)c2cccc3c2C(=O)N(C2CCCCC2)C3)cc(OC)c1OC | ? | 7.3µM | 0 | 23µM | -60
Cc1cc(C)c2c3c(sc2n1)C(c1cccc(F)c1)C(C#N)=C(N)O3 (configuration not stated) | 0 | 16µM | 0 | ? | -79
O=C(Nc1cc(S(=O)(=O)N2CCOCC2)ccc1-n1cncn1)c1ccc(Cl)cc1 | 0 | 29µM | 0 | ? | ?
COc1ccccc1-c1cc(NC(C)=O)c2ncc(-c3cccc(C(C)=O)c3)n2c1 | ? | 14.6µM | ? | 23.1µM | 0
CCCNC(=O)c1ccc(-c2nc3ccccc3s2)s1 | 0 | 10µM | 0 | ? | 0
Cc1ccccc1N1CCN(c2ncnc3scc(-c4cccs4)c23)CC1 | 0 | 9.2µM | 0 | 13µM | 0
CCS(=O)(=O)Nc1ccc2[nH]c(=O)[nH]c2c1 | 0 | 0 | 0 | 0 | 0
CC(=O)c1cccc(N(C(=O)Cn2nnc3ccccc32)C(C(=O)NCC2CCCO2)c2ccc(N3CCOCC3)cc2)c1 (configuration not stated) | 0 | 0 | 0 | 0 | 0
Cc1[nH]c2ccccc2c1N=Nc1cc(C(=O)O)cc(C(=O)O)c1 | 0 | 0 | 0 | 0 | 0
COc1cc(/C=N\NC(=O)c2sc(N)nc2C)cc(OC)c1OC | 0 | 13µM | 0 | ? | -79
O=C(COC(=O)CC1CC2CCC1C2)NCc1ccccc1 (configuration not stated) | 0 | 0 | 0 | 0 | 0
CCNC(=O)c1cc2c(=O)n3cccc(C)c3nc2n(Cc2ccc(C)cc2)c1=N | 0 | 16µM | 0 | 18µM | 0
O=C(CNC(=O)c1cccc(Cl)c1)NCC(c1cccs1)N1CCOCC1 (configuration not stated) | 0 | 0 | 0[9.24 µM] | 0 | 0
CCCNC(=O)COc1ccccc1[N+](=O)[O-] | 0 | 0 | 0 | 0 | 0
CCc1ccc(C(=O)CSc2nc3cc(S(=O)(=O)N4CCOCC4)ccc3n2CC)cc1 | 0 | ? | 0 | ? | 0
S=C1NCCc2ccc(Cl)cc2C1c1ccccc1 (configuration not stated) | 0 | 23.1µM | 0 | ? | 0
CCN1C(=NCc2cc(OC)c(OC)c(OC)c2)N[C@@H](c2ccccc2)C(C(=O)OC)=C1C | 0 | 0 | 0 | ? | 0
COC(=O)c1cn(NC(=O)C2CCC(C(C)(C)C)CC2)c(=O)c2ccccc12 (configuration not stated) | 0 | 0 | 0 | 0 | 0
CCOc1ccc(CCN2C(=O)C(=O)N([C@@H](Cc3ccccc3)CN3CCC[C@H]3CN3C(=O)C(=O)NC[C@@H]3CC(C)C)C[C@@H]2Cc2ccc(O)cc2)cc1 | ? | ? | ? | 0 | -53
C/C(CC(=O)Nc1ccc(N(C)C)cc1)=N\NC(=O)c1ccccc1O | ? | 0 | 20.6µM | 0 | 0
CC(NC(=O)Cn1cc([N+](=O)[O-])cn1)c1ccc(C(C)(C)C)cc1 (configuration not stated) | 0 | ? | 0 | ? | 0
O=C(COc1ccccc1)Nc1nnc(COc2ccccc2)s1 | 0 | 0 | 0 | ? | 0
